Hit rate of the full screen: of about 5,500 compounds, about 2,000 (36%) were called active. Not shown: some 18% with an inconclusive outcome. Cut-off read from the data, not from the text of the source: active = normalized growth mostly below about 0.91 (no sharp cut-off); inconclusive = no clear call, values can overlap the other calls; inactive = mostly above about 0.92. The list shows a part of the results.
Assay: chemical genetic growth profiling, strain panel (AID 1159580);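 note: tested at 20 µM; growth read once vehicle control cultures reached saturation at 30 °C; 1 = growth at the plate median or of vehicle wells; lower values mean less growth of the strain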
Details: growth OD

Measured: normalized growth

Clc1ccc(OCCOc2ccc(Cl)cc2)cc1
inactive: S. cerevisiae deletion strains, locus YAL013W, strain DEP1, stronger effect = lower value 1.01 | S. cerevisiae deletion strains, locus YBR229C, strain ROT2, stronger effect = lower value 0.99 | S. cerevisiae deletion strains, locus YDL101C, strain DUN1, stronger effect = lower value 1.04 | S. cerevisiae deletion strains, locus YDL134C, strain PPH21, stronger effect = lower value 0.996 | S. cerevisiae deletion strains, locus YDR150W, strain NUM1, stronger effect = lower value 1.01 | S. cerevisiae deletion strains, locus YEL061C, strain CIN8, stronger effect = lower value 0.99 | S. cerevisiae deletion strains, locus YGR078C, strain PAC10, stronger effect = lower value 1.02 | S. cerevisiae deletion strains, locus YHR030C, strain SLT2, stronger effect = lower value 0.978 | S. cerevisiae deletion strains, locus YHR087W, strain rtc3, stronger effect = lower value 0.965 | S. cerevisiae deletion strains, locus YJL187C, strain SWE1, stronger effect = lower value 1.02 | S. cerevisiae deletion strains, locus YJR043C, strain POL32, stronger effect = lower value 1.04 | S. cerevisiae deletion strains, locus YJR075W, strain HOC1, stronger effect = lower value 0.998 | S. cerevisiae deletion strains, locus YLR039C, strain RIC1, stronger effect = lower value 1.01 | S. cerevisiae deletion strains, locus YLR058C, strain SHM2 (second series), stronger effect = lower value 1.01 | S. cerevisiae deletion strains, locus YLR085C, strain ARP6, stronger effect = lower value 1.01 | S. cerevisiae deletion strains, locus YLR262C, strain YPT6, stronger effect = lower value 0.95 | S. cerevisiae deletion strains, locus YML094W, strain GIM5, stronger effect = lower value 0.971 | S. cerevisiae deletion strains, locus YMR219W, strain ESC1, stronger effect = lower value 1.02 | S. cerevisiae deletion strains, locus YMR263W, strain SAP30, stronger effect = lower value 1.01 | S. cerevisiae deletion strains, locus YNL128W, strain TEP1, stronger effect = lower value 1.01 | S. cerevisiae deletion strains, locus YNL153C, strain GIM3, stronger effect = lower value 1 | S. cerevisiae deletion strains, locus YNL298W, strain CLA4 (second series), stronger effect = lower value 0.989 | S. cerevisiae deletion strains, locus YNL322C, strain KRE1, stronger effect = lower value 0.998 | S. cerevisiae deletion strains, locus YNR030W, strain Alg12, stronger effect = lower value 0.983 | S. cerevisiae deletion strains, locus YOL006C, strain TOP1, stronger effect = lower value 0.937 | S. cerevisiae deletion strains, locus YPL055C, strain LGE1, stronger effect = lower value 0.975 | S. cerevisiae deletion strains, locus YPL241C, strain CIN2, stronger effect = lower value 0.986 | S. cerevisiae deletion strains, locus YPR135W, strain CTF4, stronger effect = lower value 1.07 | S. cerevisiae strains, strain wild type, stronger effect = lower value 1.01

Reference: PubChem BioAssay AID1159580 (chemical genetic matrix, 2015)
